Measurements: PubChem BioAssay (EPA / NIEHS)
A structure can be active in one record and inactive in another. Activity calls are given as the source filed them. Rule for the calls: active = hit-call score of the fitted dose curve at least 0.9, where 1 is the maximum; inactive = score below 0.9.

Experiments:
[1] = read-out: Plasminogen activator inhibitor-1 (PAI1), SERPINE1 (gene 5054); experiment: BSK_MyoF_PAI1: BioMAP Diversity Plus: MyoF Assay for Plasminogen activator inhibitor-1 (PAI1) Biomarker Activity (AID 2284256); settings: primary human lung fibroblasts;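 for outcome: PAI-1 protein level measured by ELISA in fibroblast cultures; PAI-1 read 24 h after compound addition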
Outline: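 In this multiplexed primary-cell system, fibroblasts from human lung received compound for 24 h before ELISA detection of PAI-1; overt toxicity was checked by SRB (0.1%, TCA-fixed, 560 nm) in parallel wells.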

[2] = read-out: Collagen I, COL1A1 (gene 1277); experiment: BSK_hDFCGF_CollagenI: BioMAP Diversity Plus: hDFCGF Assay for Collagen I Biomarker Activity (AID 2284250); settings: primary human foreskin fibroblasts
Outline: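 Collagen I quantified by ELISA 24 h after chemical dosing of human dermal fibroblast primary cells, with parallel SRB staining (0.1%, TCA-fixed, 560 nm) for overt cytotoxicity.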

[3] = read-out: Plasminogen activator inhibitor-1 (PAI1), SERPINE1 (gene 5054); experiment: BSK_KF3CT_PAI1: BioMAP Diversity Plus: KF3CT Assay for Plasminogen activator inhibitor-1 (PAI1) Biomarker Activity (AID 2284252); settings: primary human keratinocytes with fibroblasts
Outline: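 PAI-1 levels quantified by ELISA after 24 h compound exposure of primary human skin keratinocytes co-cultured with fibroblasts. Activity is the gain relative to DMSO; cytotoxicity tracked in parallel cultures via SRB staining.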

[4] = read-out: Monocyte Chemoattractant Protein-1 (MCP1), CCL2 (gene 6347); experiment: BSK_IMphg_MCP1: BioMAP Diversity Plus: IMphg Assay for Monocyte Chemoattractant Protein-1 (MCP1) Biomarker Activity (AID 2284253); settings: primary human endothelial cells with macrophages
Outline: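 ELISA readout of MCP-1 at 24 hours in IMphg co-cultures of venular endothelial cells and macrophages, normalised to DMSO; parallel cultures stained with sulforhodamine B for overt cytotoxicity.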

[5] = read-out: Interleukin-8 (IL8), CXCL8 (gene 3576); experiment: BSK_KF3CT_IL8: BioMAP Diversity Plus: KF3CT Assay for Interleukin-8 (IL8) Biomarker Activity (AID 2284254); settings: primary human keratinocytes with fibroblasts
Outline: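 Using parallel SRB-stained cultures to flag overt toxicity, the study quantified IL-8 by ELISA in human keratinocyte–foreskin fibroblast co-cultures 24 h after dosing, with DMSO as negative control and baseline.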

[6] = read-out: Macrophage Inflammatory Protein-1 Alpha (MIP1a), CCL3 (gene 6348); experiment: BSK_IMphg_MIP1a: BioMAP Diversity Plus: IMphg Assay for Macrophage Inflammatory Protein-1 Alpha (MIP1a) Biomarker Activity (AID 2284255); settings: primary human endothelial cells with macrophages
Outline: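 MIP-1a protein levels were quantified by ELISA after 24 h treatment of human endothelial cell–macrophage co-cultures, compared with DMSO. Parallel cultures were fixed with TCA and stained with 0.1% SRB to gauge overt cytotoxicity.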

[7] = read-out: Eotaxin 3, CCL26 (gene 10344); experiment: BSK_BF4T_Eotaxin3: BioMAP Diversity Plus: BF4T Assay for Eotaxin 3 Biomarker Activity (AID 2284258); settings: primary human bronchial epithelial cells with fibroblasts
Outline: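 ELISA measurement of Eotaxin-3 after 24 h chemical exposure in a bronchial epithelial/dermal fibroblast co-culture, with DMSO as baseline. Parallel SRB staining (0.1% SRB after 10% TCA fixation, 560 nm) flagged overt cytotoxicity.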

[8] = read-out: Monocyte Chemoattractant Protein-1 (MCP1), CCL2 (gene 6347); experiment: BSK_BF4T_MCP1: BioMAP Diversity Plus: BF4T Assay for Monocyte Chemoattractant Protein-1 (MCP1) Biomarker Activity (AID 2284259); settings: primary human bronchial epithelial cells with fibroblasts
Outline: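 MCP-1 ELISA readout taken 24 h after dosing in the BF4T system (bronchial epithelial cells plus dermal fibroblasts). Parallel SRB total-protein staining flagged cytotoxicity; DMSO served as baseline, positive fitting direction.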

CD69, CD69 (gene 969) = experiment: BSK_IMphg_CD69: BioMAP Diversity Plus: IMphg Assay for CD69 Biomarker Activity (AID 2284257); settings: primary human endothelial cells with macrophages
Outline: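 Readout is ELISA for CD69 in primary human venular endothelial cell/macrophage co-culture, taken at 24 h post-dosing. SRB staining of parallel cultures gauged overt cytotoxicity; signal increase versus DMSO defined activity.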

With CS(C)(=O)=O the outcome [1] was “inactive”.
In the case of OCCCC(F)(F)C(F)(F)C(F)(F)F, the outcome [2] is reported as “inactive”, the outcome [3] is reported as “inactive” and the outcome [4] is reported as “inactive”. The outcome [5] was “inactive”, the outcome [6] was “inactive” and the outcome [1] was “inactive”. The outcome [7] was “inactive” and the outcome [8] was “inactive”.
For OCC(F)(F)C(F)(F)C(F)(F)C(F)(F)C(F)(F)C(F)F, the outcome [2] was “inactive”, the outcome [3] was “inactive” and the outcome [4] was “inactive”. The outcome [5] was “inactive”, the outcome [6] was “inactive” and the outcome [1] was “inactive”. For the same molecule, the outcome [7] was “inactive” and the outcome [8] was “inactive”.
For CC(CCl)OP(=O)(OC(C)CCl)OC(C)CCl (stereo not given), the outcome [1] was “inactive”.
With CCN(CC)c1ccc2c(C)cc(=O)oc2c1 the outcome [1] was “inactive”.
For CO[Si](OC)(c1ccccc1)c1ccccc1, the AC50 [1] was 30.5 µM (active).
NC(=O)C(F)(F)C(F)(F)C(F)(F)C(F)(F)F was tested, and the outcome [2] was “inactive”, the outcome [3] was “inactive” and the outcome [4] was “inactive”. The outcome [5] was “inactive”, the outcome [6] was “inactive” and the outcome [1] was “inactive”. The outcome [7] was “inactive”, the AC50 [8] was 26.5 µM (active) and the outcome [8] was “inactive”.
For OCC(F)(F)C(F)(F)C(F)(F)C(F)(F)C(F)(F)C(F)(F)F, the outcome [2] was “inactive”, the outcome [3] was “inactive” and the outcome [4] was “inactive”. The outcome [5] was “inactive”, the outcome [6] was “inactive” and the outcome [1] was “inactive”. For the same molecule, the outcome [7] was “inactive” and the outcome [8] was “inactive”.
In the case of O=C(O)C(F)(F)C(F)(F)C(F)(F)C(F)(F)C(F)(F)C(F)(F)C(F)(F)C(F)(F)C(F)(F)C(F)(F)C(F)(F)C(F)(F)F, the outcome [2] is reported as “inactive”, the outcome [3] is reported as “inactive” and the outcome [4] is reported as “inactive”. For the same molecule, the outcome [5] was “inactive”, the outcome [6] was “inactive” and the outcome [1] was “inactive”. For the same molecule, the outcome [7] was “inactive” and the outcome [8] was “inactive”.
C=CC/C=C/C/C=C/C/C=C/C was tested, and the AC50 [1] was 0.016 µM (active).
For C=CC(F)(F)C(F)(F)C(F)(F)C(F)(F)C(F)(F)C(F)(F)C(F)(F)C(F)(F)F, the outcome [2] was “inactive”, the outcome [3] was “inactive” and the outcome [4] was “inactive”. For the same molecule, the outcome [5] was “inactive”, the outcome [6] was “inactive” and the outcome [1] was “inactive”. For the same molecule, the outcome [7] was “inactive” and the outcome [8] was “inactive”.
For FC(F)(F)C(F)(F)C(F)(F)C(F)(F)CCI, the outcome [2] was “inactive”, the outcome [3] was “inactive” and the outcome [4] was “inactive”. For the same molecule, the outcome [5] was “inactive”, the outcome [6] was “inactive” and the outcome [1] was “inactive”. The outcome [7] was “inactive”, the AC50 [8] was 7.18 µM (active) and the outcome [8] was “inactive”.
FC(F)(F)C(F)(F)CNCC(F)(F)C(F)(F)F was tested, and the outcome [2] was “inactive”, the outcome [3] was “inactive” and the outcome [4] was “inactive”. For the same molecule, the outcome [5] was “inactive”, the outcome [6] was “inactive” and the outcome [1] was “inactive”. For the same molecule, the outcome [7] was “inactive” and the outcome [8] was “inactive”.
For CCCCCCCOC(=O)c1ccccc1C(=O)OCCCCCCC, the outcome [1] was “inactive”.
In the case of O=C(O)C(F)(F)C(F)(F)F, the outcome [2] is reported as “inactive”, the outcome [3] is reported as “inactive” and the outcome [4] is reported as “inactive”. The outcome [5] was “inactive”, the outcome [6] was “inactive” and the outcome [1] was “inactive”. For the same molecule, the outcome (CD69, CD69 (gene 969)) was “inactive”, the outcome [7] was “inactive” and the AC50 [8] was 48 µM (active). For the same molecule, the outcome [8] was “inactive”.
In the case of CCc1ccc(C(c2ccc(CC)cc2)C(Cl)Cl)cc1, the AC50 [1] is reported as 31.1 µM (active).
For CCCCNc1ccccc1, the outcome [1] was “inactive”.
For CCCCOCCOCCOC(=O)CCCCC(=O)OCCOCCOCCCC, the outcome [1] was “inactive”.
CCCCCCC(C)OC(=O)CCCCC(=O)OC(C)CCCCCC (stereo not given) was tested, and the outcome [1] was “inactive”.
For C#C[C@]1(O)CC[C@H]2[C@@H]3CCc4cc(OC)ccc4[C@H]3CC[C@@]21C, the outcome [1] was “inactive”.
O=C(O)C(F)(F)C(F)(F)C(F)(F)C(F)(F)C(F)(F)C(F)(F)C(F)(F)C(F)(F)C(F)(F)C(F)(F)C(F)(F)C(F)(F)C(F)(F)F was tested, and the outcome [2] was “inactive”, the outcome [3] was “inactive” and the outcome [4] was “inactive”. The outcome [5] was “inactive”, the outcome [6] was “inactive” and the outcome [1] was “inactive”. For the same molecule, the outcome [7] was “inactive” and the outcome [8] was “inactive”.
With COC(=O)CCC(F)(F)C(F)(F)C(F)(F)C(F)(F)F the outcome [2] was “inactive”, the outcome [3] was “inactive” and the outcome [4] was “inactive”. For the same molecule, the outcome [5] was “inactive”, the outcome [6] was “inactive” and the outcome [1] was “inactive”. For the same molecule, the outcome [7] was “inactive” and the outcome [8] was “inactive”.
With O[Si](c1ccccc1)(c1ccccc1)c1ccccc1 the AC50 [1] was 20 µM (active).
CCCCCCCCCCCCCCCC[N+](C)(C)Cc1ccccc1 was tested, and the AC50 [1] was 2.47 µM (active).
For Cc1ccc(S(=O)(=O)OCC(F)(F)C(F)(F)C(F)(F)C(F)(F)C(F)(F)C(F)F)cc1, the outcome [2] was “inactive”, the outcome [3] was “inactive” and the outcome [4] was “inactive”. The outcome [5] was “inactive”, the outcome [6] was “inactive” and the outcome [1] was “inactive”. For the same molecule, the outcome (CD69, CD69 (gene 969)) was “inactive”, the outcome [7] was “inactive” and the AC50 [8] was 7.88 µM (active). The outcome [8] was “inactive”.
With CCc1c(Br)c(Br)c(Br)c(Br)c1Br the outcome [1] was “inactive”.
For CCCCCCCCC(F)(F)C(F)(F)C(F)(F)C(F)(F)C(F)(F)C(F)(F)F, the outcome [2] was “inactive”, the outcome [3] was “inactive” and the outcome [4] was “inactive”. The outcome [5] was “inactive”, the outcome [6] was “inactive” and the outcome [1] was “inactive”. The outcome [7] was “inactive” and the outcome [8] was “inactive”.
For CC(=O)Nc1ccc(N=Nc2cc(C)ccc2O)cc1, the outcome [1] was “inactive”.
